Screening data as filed in PubChem.
The full list was thinned out, with hits kept by preference.
TTR transcr act: TTR transcription activators in neuroblastoma reporter cells, primary screen, cell-based, luminescence, SH-SY5Y, TTR promoter Gaussia luciferase | 100% = recombinant luciferase protein wells | activation, % at 16.7 µM | 1.3% of 92,000 active;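 active means activation above the mean of all tested compounds plus 3 SD, cut at about 9.5% in these data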;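 further: cells exposed to compounds for one day before reading; 0% = median of all test compound wells on the plate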
HuH7 TTR inh: TTR promoter reporter inhibitors in hepatoma cells, counter-screen for TTR transcription activator project, cell-based, luminescence, HuH7 hepatoma. HuH7 TTR promoter-Gaussia luciferase reporter. shares compounds with TTR transcr act. 4% of 1,100 active. inhibition, % at 16.7 µM;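 active means average inhibition above the solvent-only control wells' mean plus 3 SD, cut at about 15% in these data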;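 further: 0% = cells with DMSO only and 100% = cells with inhibitor control FD; inhibitors lower well luminescence so higher value means more inhibition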
TTR up confirm: TTR transcription activators, retest, confirmation, cell-based, luminescence, SH-SY5Y, triplicate; AID 1117280, 2014; 1,100 tested, under 10 active; activation, % at 16.7 µM; shares compounds with TTR transcr act; SHSY5Y TTR promoter Gaussia luciferase; 100% = purified Lucia enzyme wells, no cells;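 active means mean activation above a set limit taken from the earlier primary screen, cut at about 11% in these data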;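 further: 0% = DMSO-treated cells and 100% = recombinant Lucia luciferase without cells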
Active calls of the source: *.

SMILES	TTR transcr act	others
C[C@H]1[C@@H](OC(=O)NCc2cccc(Cl)c2)CC[C@@]23CCCN2C(=O)CCC[C@@H]13	1
Cc1nc(Nc2ccc(Cl)c(Cl)c2)sc1C(=O)Nc1ccccc1	-3
COc1ccc(CCn2c(=S)[nH]c3cc(C(=O)N4CCOCC4)ccc3c2=O)cc1OC	-1
CCOC(=O)C1C(=O)CC(C)(O)C(C(=O)OCC)C1c1ccc(Br)cc1 (stereo not given)	-1
CC12CC3CC(C)(C1)CC(C(=O)NC(=S)N1CCCCC1)(C3)C2	14*	HuH7 TTR inh=-6;TTR up confirm=0
CCC[C@H]1OC(=O)[C@@H]2CCCN2C(=O)[C@H]([C@H](C)Cc2ccccc2)NC(=O)[C@@H]2CCCN2C(=O)[C@@H]2CCCN2C(=O)[C@H](C(C)C)OC(=O)[C@@H]2CCCN2C(=O)[C@H](C(C)C)NC(=O)C1(C)C	-1
COC(=O)c1[nH]c2cccc(OC)c2c1NC(=O)CCN1CCN(c2ccccc2F)CC1	-4
c1coc(CSc2ncnc3c2oc2ccccc23)c1	1
C=CCOC(=O)C1C(=O)CC(C)(O)C(C(=O)OCC=C)C1c1ccc(N(C)C)cc1 (stereo not given)	25*	HuH7 TTR inh=-10;TTR up confirm=0
N#CC1=C(N)NC(=S)C(C(N)=O)C1c1ccccc1F (stereo not given)	12*	HuH7 TTR inh=-25;TTR up confirm=0
O=C(Nc1cn(-c2ccccc2)nc1-c1ccc(Cl)cc1)c1ccccc1	0
CC1=CC(=O)N(c2cccc3c(N4C(=O)C=C(C)C4=O)cccc23)C1=O	2
Cc1cc(C(=O)O)c(C)n1Cc1ccncc1	-1
Cc1cnc(C(=O)OCC(=O)N(CC(C)C)C2CCS(=O)(=O)C2)cn1 (stereo not given)	0
Cn1c(=O)c2cccnc2c(=O)n1C	-2
Cc1ccc(/C(N)=N/OC(=O)c2ccc(Cl)cc2Cl)cc1	20*	HuH7 TTR inh=6;TTR up confirm=-1
CC(C)C(=O)NCCc1nc(-c2ccccc2Cl)no1	4
O=C1c2ccccc2C(=O)N1CCc1nc(-c2ccccn2)no1	0
Cc1ccccc1NC(=O)C1Cc2ccccc2CN1C(=O)OCc1ccccc1 (stereo not given)	11*	HuH7 TTR inh=-12;TTR up confirm=-1
Cc1ccc(-c2c(NC(=O)Nc3ccccc3)nc3ncccn23)cc1	0
Cc1cccc(C(=O)Nc2nccs2)c1[N+](=O)[O-]	40*	HuH7 TTR inh=-7;TTR up confirm=0
NC(=O)c1c(N)[nH]c(C(=O)c2ccccc2)c1-c1ccccn1	0
CN1C2=N[C@@H](c3ccccc3)CC(=O)N2/C(=C\c2ccccc2)[C@H]1c1ccccc1	0
CC(C)CC(O)(CC(C)C)c1cn(C(=O)N(c2ccccc2)c2ccccc2)nn1	-1
Cc1cccc2cc(C(c3nnnn3Cc3ccc4c(c3)OCO4)N3CCCC3)c(=O)[nH]c12 (stereo not given)	11*	HuH7 TTR inh=-13;TTR up confirm=1
SMILES	TTR transcr act	others
Oc1ccc(Nc2ncnc3c2oc2ccccc23)cc1	0
Nc1c(C(=O)NCC(O)c2ccccc2)cnn1-c1ccccc1 (stereo not given)	0
Cc1nc2ccccn2c1P(=O)(c1ccccc1)c1ccccc1	1
Nc1cccc(S(=O)(=O)N2CCCN(S(=O)(=O)c3ccc4c(c3)OCCO4)CC2)c1	-1
COC(=O)C[C@@H]1CC[C@@H]2[C@@H](COc3ccc(NC(=O)Nc4ccccc4)cc3C(=O)N2C)O1	-1
CCOC(=O)[C@]12CCCC=C1N(Cc1ccc(OC)cc1)C(=O)[C@@H]2CC(=O)NCc1cccc(C(F)(F)F)c1	-1
CSc1ccccc1C(=O)Nc1nccs1	-1
Nc1cnccc1C(=O)O	10*	HuH7 TTR inh=-8;TTR up confirm=1
Cc1ccc(CN2CCCCC(NC(=O)c3ccc(Br)cc3)C2=O)cc1 (stereo not given)	-2
O=C(N[C@@H]1CCCc2c1cnn2-c1ccc(F)cc1F)c1ccccn1	4
CCCCOC(=O)CCN1C(=O)/C(=C/c2ccccc2)SC1=S	1
CC1(C(=O)Nc2ccc3ccccc3c2)CCC(=O)N1CC(F)(F)F (stereo not given)	13*	HuH7 TTR inh=-14;TTR up confirm=1
COc1ccc(C(=O)N[C@H]2CC[C@@]34CCCN3C(=O)CCC[C@H]4[C@H]2C)cc1	0
CC1(C)Oc2ccc3ccc(=O)oc3c2-c2cn[nH]c21	10*	HuH7 TTR inh=6;TTR up confirm=0
O=C(NNC(=O)c1cccc(Br)c1)Nc1ccc(Cl)cc1	-1
Cc1[nH]c(=O)[nH]c(=O)c1/C=N/NC(=O)[C@H](CC(C)C)NC(=O)OC(C)(C)C	-1
CCc1ccccc1NC(=O)[C@@H]1CCCN1S(=O)(=O)c1cccc2cccnc12	1
CN1/C(=C/C2CC(=O)N(c3cccc4ccccc34)C2=O)C(C)(C)c2ccccc21 (stereo not given)	-2
COc1cc(O)c(C(CC(=O)N2CCCC(C)C2)c2ccccc2)c(OC)c1 (stereo not given)	-1
O=C(CN1CCOCC1)Nc1ccc(-c2nc3ccccc3[nH]2)cc1	1
COC(=O)c1sccc1NC(=O)Nc1cc(C)cc(C)c1	-2
Cc1ccc(C(=O)OCC(=O)NC2CCCc3ccccc32)o1 (stereo not given)	18*	HuH7 TTR inh=-9;TTR up confirm=0
COC(=O)[C@]12C[C@H](CC(=O)NCc3ccccc3)C(=O)N(Cc3ccco3)C1=C[C@H](COCc1ccccc1)O[C@@H]2C	1
O=c1c2c3c(sc2n2c(=S)[nH]nc2n1-c1ccccc1)CCC3	1
Cc1cccc(NCCC(=O)c2ccc([N+](=O)[O-])cc2)c1C	0
SMILES	TTR transcr act	others
CCc1ccccc1NC(=O)NNC(=O)CCc1ccc(OC)cc1	13*	HuH7 TTR inh=-25;TTR up confirm=2
CCN(CC)c1ccc(N=Cc2ccc([N+](=O)[O-])o2)cc1	17*	HuH7 TTR inh=-2;TTR up confirm=0
CCC[C@H]1[C@@H](NC(=O)C2CCC2)CC[C@@]23CCCN2C(=O)CCC[C@@H]13	-2
COc1cccc(Cn2cc(COC(=O)NCCc3c[nH]c4ccccc34)nn2)c1	0
COc1cc(NC(=O)c2[nH]c(C)c(C(C)=O)c2C)c(OC)cc1Cl	0
COC(=O)[C@]12C[C@H](CC(=O)NCCc3ccccc3OC)C(=O)N(Cc3cccc4ccccc34)C1=C[C@H](C(C)(C)C)O[C@@H]2C	1
CC(=O)Nc1ccc(S(=O)(=O)Nc2ccc3ccccc3n2)cc1	-1
O=c1[nH]c2ccccc2nc1-c1nnnn1Cc1ccccc1	1
O=C(CNC(=O)c1[nH]cnc1C(=O)N[C@@H](Cc1ccccc1)C(=O)OCc1ccccc1)OCc1ccccc1	5
CN(Cc1ccccc1)C(=O)OCc1cn(Cc2ccc(Cl)cc2)nn1	-1
COC(=O)[C@]12C[C@H](CC(=O)N3CCN(C(=O)C4CC4)CC3)C(=O)N(Cc3ccc(Cl)cc3Cl)C1=C[C@H](COCc1ccccc1)O[C@@H]2C	0
Fc1ccc(CC2CCN(c3ncnc4sccc34)CC2)cc1	-1
O=C(Nc1ccc(Cl)cc1Cl)OC1CCC12CCC(c1ccccc1)CC2 (stereo not given)	0
CCOC(=O)CCCNC(=O)O[C@@H]1CC[C@@]23CCCN2C(=O)CCC[C@H]3C1	4
C=CCN1C(=O)[C@H](CC(=O)N2CCC(c3ccccc3)CC2)[C@@]2(C(=O)OCC)CCCC=C12	-2
CC(=O)c1ccc([C@H](O)[C@H](C)C(=O)N(C)c2ccccc2)cc1	2
CCCCCn1c(=S)[nH]c2cc(C(=O)N3CCCC3)ccc2c1=O	10*	HuH7 TTR inh=2;TTR up confirm=2
O=C(NCCCc1ccccc1)C1CCN(c2nc(-c3ccc(Br)cc3)cs2)CC1	5
Nc1ccc(Br)cc1C(=O)O	2
CC1(C)Oc2ccc3ccc(=O)oc3c2C[C@H]1O	2
